Screens (PubChem BioAssay)
D2 PAM-1 = human D2 receptor positive allosteric modulation; DiscoveRx D2 beta-arrestin cells, luminescence, 90 min; 100% = 57 uM dopamine signal; AID 624464; P14416; potentiation, % (concentration not given with the values); actives 0.23% (n = 360,000); in the data active = potentiation above about 50%; inconclusive = mostly about 30% to 49%
Target sequence (P14416 whole entry, looked up): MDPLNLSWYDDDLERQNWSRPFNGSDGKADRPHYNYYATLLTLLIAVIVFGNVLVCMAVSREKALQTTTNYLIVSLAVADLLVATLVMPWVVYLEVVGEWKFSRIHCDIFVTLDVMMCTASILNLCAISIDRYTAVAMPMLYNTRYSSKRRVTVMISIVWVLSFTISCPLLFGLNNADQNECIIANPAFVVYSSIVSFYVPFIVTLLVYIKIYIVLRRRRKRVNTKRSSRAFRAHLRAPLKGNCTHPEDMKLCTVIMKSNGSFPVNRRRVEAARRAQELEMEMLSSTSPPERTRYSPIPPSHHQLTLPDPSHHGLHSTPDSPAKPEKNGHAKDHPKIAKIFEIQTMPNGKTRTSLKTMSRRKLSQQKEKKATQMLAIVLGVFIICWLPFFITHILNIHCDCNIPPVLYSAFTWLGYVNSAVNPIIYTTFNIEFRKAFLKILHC
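PathHunter beta-arrestin assay in DiscoveRx D2 cells. Compounds were added with an EC20 of dopamine (50 nM final) for 90 min at 37 deg C. Luminescence was read 1 h after detection reagent, with 57 uM dopamine as the EC100 control.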
D2 ag-1 = activates the human D2 dopamine receptor; P14416; HEK293 T-REx D2 cells, calcium flux agonist mode; activation, % at 2 µM; actives 0.53% (n = 340,000);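 active = activation over 3 SD above normal in the single-dose calcium agonist read, cut at about 30% in these data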
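Calcium-flux readout, 1 cycle/sec over 180 s following compound pin transfer, in inducible HEK293 Trex D2 cells (force-coupled); dopamine controls included. Positive calcium responses during this window marked compounds as potential agonists.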
D2 ag-2 = human D2 receptor agonism in beta-arrestin assay. DiscoveRx PathHunter D2 beta-arrestin, luminescence, 90 min; 100% = 57 uM dopamine signal. P14416. actives 0.084% (n = 360,000). activation, % (no concentration beside the values); in the data active = activation above about 40%; inconclusive = between about 15% and that limit
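Agonist mode: compounds alone added to overnight-plated D2 PathHunter cells for 90 min at 37 C, with 57 uM final dopamine (EC100) defining full response. Beta-arrestin recruitment detected by chemiluminescent reagent, read after 1 h at ambient temperature.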
D2 antagonist = antagonizes the human D2 dopamine receptor. P14416. HEK293 TREx D2 cells, calcium flux, dopamine EC80. inhibition, % at 10 µM. actives 2% (n = 340,000); in the data active = inhibition above about 30%; inactive = below that, where a call was filed
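Dopamine at EC80 is the agonist stimulus; test compounds precede it by 180 s. Calcium flux read kinetically in a force-coupled, inducible HEK293 T-REx D2 cell line.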
D2 PAM-2 = positively modulates the human D2 dopamine receptor allosterically | P14416 | HEK293 T-REx D2, calcium flux, EC20 dopamine potentiation | potentiation, % at 10 µM | actives 0.34% (n = 340,000);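 active = potentiation over 3 SD above the plate norm, cut at about 30% in these data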
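Primary screen. Calcium kinetics in induced HEK293 T-REx D2 cells: compound pre-addition 180 s, EC20 dopamine, 180 s more.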
Each line names hits and unclear results; the compound was inactive in the other large screens; ! = not confirmed by another sample. Rows were chosen to be rich in hits. Some 2.4% of all compounds tested hit in one or more screens of this group.

COc1cccc(NS(=O)(=O)c2ccc(S(=O)(=O)N3CCCC3)cc2)c1	none
COCCc1ccc(OCC(O)CNC(C)C)cc1 (configuration not stated)	D2 antagonist 33.9!
CC1CCN(S(=O)(=O)c2ccc3ncn(CC(=O)N4CCN(C)CC4)c(=O)c3c2)CC1	D2 antagonist 48
CC(=O)C(C)Oc1ncn(-c2ccccc2)n1 (configuration not stated)	D2 antagonist 33.4
Cc1ccc(N2CCN(CC(O)COc3ccc([N+](=O)[O-])cc3)CC2)cc1 (configuration not stated)	none
CN(C)C(=O)/C(=C\c1ccncc1)NC(=O)c1ccccc1	D2 antagonist 39.2
CC(C)OP(=O)(c1ccc(N(C)C)cc1)C(O)c1ccccc1F (configuration not stated)	none
CCOC(=O)C1(CCOc2ccccc2)CCN(Cc2ccncc2)CC1	none
COC(=O)Cn1c(SCc2ccccc2)nc2ccccc21	D2 PAM-2 31
CCOC(=O)c1c(Nc2ccc(C)c(C)c2)nnc(-c2ccccc2)c1-c1ccccc1	none (no result: D2 PAM-1, D2 ag-2, D2 antagonist)
CCOc1ccccc1CNC(=O)c1ccc2c(c1)sc1nc(-c3cccc(OC)c3)cn12	none (no result: D2 PAM-1, D2 ag-2, D2 antagonist)
O=C(CN1C(=O)c2ccc([N+](=O)[O-])cc2C1=O)NCc1ccc(C(=O)O)cc1	D2 PAM-1 51.3
CCOc1cccc2sc(N(CCN(C)C)C(=O)c3ccc(Br)s3)nc12	D2 antagonist 33
c1ccc(-c2nc(NCc3ccco3)c3oc4ccccc4c3n2)cc1	D2 PAM-2 33
O=C(CSc1nc2sc3c(c2c(=O)[nH]1)CCCC3)NCCO	D2 antagonist 42
O=C(Cc1nc2ccccc2[nH]1)c1ccc([N+](=O)[O-])cc1	none
COc1ccccc1CNCC(O)Cn1c2ccccc2c2ccccc21 (configuration not stated)	D2 antagonist 42.3
COc1ccc2nc3cc(Cl)ccc3c(Nc3cc(C(C)C)c(O)cc3C)c2c1	D2 antagonist 31
CCCS(=O)(=O)N1CCC(N2CCN(Cc3ccc(F)cc3)C(=O)C2=O)CC1	none (no result: D2 PAM-1, D2 ag-2, D2 antagonist, D2 PAM-2)
O=C(Cn1c(=S)[nH]c2ccccc2c1=O)N1CCN(c2ccccc2)CC1	D2 antagonist 31
COc1ccccc1N1CCN(CC(O)COc2ccc3c(c2)OCO3)CC1 (configuration not stated)	none
O=S(=O)(c1ccccc1)N1CCN(S(=O)(=O)N2CCCCC2)CC1	D2 antagonist 38
CC(C)c1nn2c(=O)cc(COC(=O)c3cccc(NC(=O)CCc4ccccc4)c3)nc2s1	none (no result: D2 PAM-1, D2 ag-2, D2 antagonist)
CCOC(=O)C1CCCN(C(=O)CSc2ccccc2)C1 (configuration not stated)	none
O=[N+]([O-])c1ccc(C=CC=Cc2ccccc2)cc1	none (no result: D2 ag-1, D2 antagonist, D2 PAM-2)
O=C(Nc1cc2ccc(O)cc2oc1=O)c1ccccc1	none (no result: D2 PAM-1, D2 ag-2, D2 antagonist)
CCc1nn(CC(=O)Nc2c(C)cc(C)cc2C)c(=O)c2cc3sccc3n12	none (no result: D2 PAM-1, D2 ag-2, D2 antagonist)
COc1ccc(/C=C/C(=O)OCC(=O)c2ccc[nH]2)cc1	D2 antagonist 38.1
CC(C)Oc1ccc(C(=O)NC2CCN(Cc3ccccc3)CC2)cc1	none
Cn1c(=O)c([N+](=O)[O-])c(NCCc2ccccc2)c2ccccc21	D2 antagonist 38.0
Cn1c2ccccc2c2ncn(CCCN3CCOCC3)c(=O)c21	D2 PAM-2 38
O=C(CC1NCCNC1=O)Nc1ccccc1F (configuration not stated)	none (no result: D2 PAM-1, D2 ag-1, D2 ag-2, D2 antagonist)
CNC(=O)N(O)C1N(/N=C/c2ccc(C)cc2)C(=S)SC1(C)C (configuration not stated)	none
COc1ccc(N2CCN(C(CNC(=O)c3ccco3)c3ccco3)CC2)cc1 (configuration not stated)	none
COc1ccc(NC(=O)N2CCN(S(C)(=O)=O)CC2)cc1	D2 antagonist 34.1
CCCCN1C(=O)C2C(C(=O)Nc3cccc(OC)c3)C3C=CC2(O3)C1C(=O)NC1CCCCC1C (configuration not stated)	D2 antagonist 36
Clc1ccc(-c2ccc(CNCC3CCCO3)o2)cc1 (configuration not stated)	D2 antagonist 35
O=C(NCc1ccccc1F)C1CCCN(C(=O)N2CCOc3ccccc32)C1 (configuration not stated)	none (no result: D2 PAM-1, D2 ag-2, D2 antagonist)
CCN1C(C(=O)c2ccccc2)=C(OC(=O)c2ccc(Cl)cc2)c2ccccc2S1(=O)=O	none (no result: D2 PAM-1, D2 ag-2, D2 antagonist)
CCc1ccc(NC(=O)C(Cc2ccccc2)NS(=O)(=O)c2ccc3c(c2)c(=O)n(C)c(=O)n3C)cc1 (configuration not stated)	none (no result: D2 PAM-1, D2 ag-2, D2 antagonist)
CCCCCN1CC(O)=C(c2nc3ccccc3[nH]2)C1=N	D2 antagonist 38.9
COc1ccc(NCC(=O)N/N=C/c2c(C)nn(Cc3ccccc3)c2Cl)cc1	D2 antagonist 31
COc1ccccc1-c1cc(C(=O)N/N=C/c2ccoc2)c2ccccc2n1	D2 antagonist 79
CCN1CCN(c2nc(-c3ccccc3)c3ccccc3n2)CC1	D2 antagonist 58.8
O=C(Cc1ccccc1)N(Cc1cccnc1)c1nc2c(F)cc(F)cc2s1	none (no result: D2 PAM-1, D2 ag-2, D2 antagonist)
Cc1ccccc1NC(=O)CN(C)S(=O)(=O)c1cccc2nsnc12	none (no result: D2 PAM-1, D2 ag-1, D2 ag-2, D2 antagonist)
CCOc1ccc(C(=O)Nc2ccc3nc(SCC(=O)N4CCOCC4)sc3c2)cc1	none (no result: D2 PAM-1, D2 ag-2, D2 antagonist)
CCn1cc(C(=O)N(C)c2cc(C)ccc2C)c2cc(OC)c(OC)cc2c1=O	none (no result: D2 PAM-1, D2 ag-2, D2 antagonist)
O=C(COC(=O)CC1SC(N2CCCC2)=NC1=O)Nc1ccc(Br)cc1 (configuration not stated)	D2 antagonist 31
COc1ccccc1OCCC(=O)OCC(=O)Nc1ccc(Br)cc1F	D2 antagonist 41.1
COc1cc(-c2nnc(NC(=O)CCS(=O)(=O)c3ccc(F)cc3)o2)cc(OC)c1OC	none
O=C(Nc1ccc(F)c(Cl)c1)N1CCN(C(=O)c2nsc3ccccc23)CC1	none (no result: D2 PAM-1, D2 ag-2, D2 antagonist)
O=C(COC(=O)c1ccccc1-c1nc2ccccc2s1)NC1CCS(=O)(=O)C1 (configuration not stated)	D2 antagonist 32
Cc1ccc(N2CC(C(=O)N3CCC(C(=O)Nc4ccc(Br)cc4)CC3)CC2=O)cc1 (configuration not stated)	none
COc1ccccc1NC(=O)Cn1c(O)c(N=NC(=O)c2ccccc2O)c2ccccc21	D2 ag-2 inconclusive, D2 antagonist 55.1
Oc1ccc(Cl)cc1CNCc1ccc(F)cc1	none
Cc1ccc(CN2CCC(CNc3ncnc4onc(-c5ccc(F)cc5)c34)CC2)cc1	none (no result: D2 PAM-1, D2 ag-2, D2 antagonist)
COc1ccccc1CNC(=O)C1CCN(S(=O)(=O)c2ccc3c(c2)CCCN3C(C)=O)CC1	none (no result: D2 PAM-1, D2 ag-2, D2 antagonist)
Cc1ccc(NC(=O)Nc2cc(S(=O)(=O)N(C)C)ccc2C)cc1	D2 antagonist 37
O=c1c2ccccc2[nH]c(=S)n1CCN1CCN(Cc2ccccc2)CC1	D2 antagonist 52
